# Measurements published in PubChem BioAssay (NCI).
# About 79,000 compounds went through this panel and 15% of them were active in at least one assay; those are over-represented in the sample as a whole. Unmarked numbers belong to inactive results. Activity calls are given as the source filed them. Rule as the data show it: active = growth inhibition above about 70%; inactive = the rest.
# Experiment: NCI Yeast Anticancer Drug Screen. Data for the rad50 strain (AID 155);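 also: 0% = growth of vehicle-only cultures of the same strain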
# Conditions: S. cerevisiae rad50 strain growth inhibition; at 50.0 µM; hits give high values
# Summary of the method: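 Vehicle-treated cultures provide the reference for the growth inhibition reported for compound-exposed, repair-deficient yeast.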
row,Structure (SMILES),growth inhibition
1,COc1ccc(C(=O)c2cc3c(ccc4ccccc43)oc2=O)cc1,-3.7%
2,CC(C)NC(=O)OCc1c(COC(=O)NC(C)C)c(S(=O)(=O)c2ccccc2)n2c1CCC2,11.5%
3,Cc1ccnc(NC(=O)Nc2ccccc2Cl)c1,9.65%
4,c1ccc2c(c1)NC(N1CCCCC1)=Nc1ncncc1-2,14.8%
5,O=S(O)CCCSSSCCCS(=O)O,26.1%
6,CC(=O)c1ccccc1C(=O)O,6.05%
7,CC1(O)OC(=O)c2ccc3ccccc3c21 (stereo not given),-11.4%
8,CC(=O)CC(=O)Nc1cccc(C)n1,-0.4%
9,CCCCCCCCCC(=O)Oc1cccc2onc(C)c12,-21.2%
10,Cc1ccc(C(C)C)c(OC(=O)NCCCCCCNC(=O)Oc2cc(C)ccc2C(C)C)c1,-11%
11,CC1(C)CCC23CCC4(C)C(CCC5C6(C)CCC(=O)C(C)(C)C6CCC54C)C2C1OC3 (stereo not given),-27.4%
12,CN(C)S(=O)(=O)c1ccc(CCc2ccc(S(=O)(=O)N(C)C)cc2)cc1,13.6%
13,CC(=O)CC(C)(C)NC(=S)NCCO,1.2%
14,C[n+]1c(/C=C/C=C/c2ccccc2)oc2ccccc21,-38.3%
15,C/C(=C\Cc1cc(O)c(C)cc1O)CC/C=C(\C)Cc1cc(C)co1,-14.9%
16,CCC(=O)Oc1ccc([N+](=O)[O-])cc1[N+](=O)[O-],38.6%
17,O=[N+]([O-])c1ccc(N/N=C2\C=C(c3ccccc3)C(c3ccccc3)C2)c([N+](=O)[O-])c1 (stereo not given),-36.3%
18,CC1=C(C(=O)CC(=O)C(=O)Nc2ccc(C)cc2C)Sc2ccccc2N1,-1.55%
19,CCCCCCCCCCCCCCCC(=O)O,-12.9%
20,CCC1(N=[N+]=[N-])C(=O)c2ccccc2N(c2ccccc2)C1=O (stereo not given),-13.3%

row,Structure (SMILES),growth inhibition
1,Cc1[nH]c(=O)nc(CC(O)(c2ccccc2)c2ccccc2)c1-c1ccccc1,-31.6%
2,Cc1ccc(-n2c(C)n[nH]c2=O)cc1,-10.7%
3,O=C1/C(=C/c2ccc(O)cc2)CCC1CNc1ccc(Cl)cc1 (stereo not given),14.8%
4,CCOC(=O)C1=C(Nc2ccc(Cl)cc2Cl)OC/C1=N\NS(=O)(=O)c1ccc(C)cc1,-3.95%
5,CCCc1cc(C)cc(N=Cc2ccccc2)c1O,96.6% (active)
6,CCCCCCCCCCS(=O)(=O)CC(=O)O,3.8%
7,c1ccc2c(c1)ncc1cccn12,5.15%
8,CN1CC(O)CN(C)C1=S,-9.05%
9,COc1ccc(NC(=O)CC(=O)N2N=C(N(CCC#N)c3ccc(Cl)cc3)CC2c2ccccc2)cc1 (stereo not given),16.5%
10,O=c1[nH]c2nc3ccccc3c(=O)n2/c1=C/c1ccco1,30.2%
11,CCN1CCCC1CO (stereo not given),-1.15%
12,NCCN1C(=O)c2ccccc2C1(O)c1ccc(Cl)cc1 (stereo not given),-6.25%
13,CC(=O)Nc1nc(C)c(CCCOc2ccc([N+](=O)[O-])cc2)c(Cl)n1,1.65%
14,O=c1[nH]c2cc([N+](=O)[O-])ccc2c2ccc(Cl)cc12,57.4%
15,CSc1nc(N)c(NS(=O)(=O)c2ccc([N+](=O)[O-])cc2)c(=O)[nH]1,4.35%
16,COc1cc2c3c(c1OC)-c1cc4c(cc1CC3(C#N)N(C(=O)c1ccccc1)CC2)OCO4 (stereo not given),3.5%
17,CN1CCN(C(=O)NC(C)(C)C)CC1,-1.45%
18,COC(=O)C1(Cc2ccc3c(c2)CCC3)Cc2cc3c(cc2C1)CCC3,-16.1%
19,CCOC(=O)/C=C(/C)c1ccccc1,12.2%
20,CNc1ncn(-c2c(C)cccc2C)c(=O)n1,-2.5%

# Experiment: NCI Yeast Anticancer Drug Screen. Data for the mec2-1 strain (AID 157)
# Conditions: S. cerevisiae mec2-1 strain, at 50.0 µM, hits give high values
# Summary of the method: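 Strain: mec2-1 (DNA repair/cell cycle alteration). Compound exposure, then growth measured; inhibition expressed relative to vehicle.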
row,Structure (SMILES),growth inhibition
1,COc1ccc(C(=O)c2cc3c(ccc4ccccc43)oc2=O)cc1,0.6%
2,CC(C)NC(=O)OCc1c(COC(=O)NC(C)C)c(S(=O)(=O)c2ccccc2)n2c1CCC2,1.5%
3,Cc1ccnc(NC(=O)Nc2ccccc2Cl)c1,8.15%
4,c1ccc2c(c1)NC(N1CCCCC1)=Nc1ncncc1-2,-8.15%
5,O=S(O)CCCSSSCCCS(=O)O,20.9%
6,CC(=O)c1ccccc1C(=O)O,7.45%
7,CC1(O)OC(=O)c2ccc3ccccc3c21 (stereo not given),-19.9%
8,CC(=O)CC(=O)Nc1cccc(C)n1,-9.95%
9,CCCCCCCCCC(=O)Oc1cccc2onc(C)c12,-43.5%
10,Cc1ccc(C(C)C)c(OC(=O)NCCCCCCNC(=O)Oc2cc(C)ccc2C(C)C)c1,-4.2%
11,CC1(C)CCC23CCC4(C)C(CCC5C6(C)CCC(=O)C(C)(C)C6CCC54C)C2C1OC3 (stereo not given),-4.15%
12,CN(C)S(=O)(=O)c1ccc(CCc2ccc(S(=O)(=O)N(C)C)cc2)cc1,2.65%
13,CC(=O)CC(C)(C)NC(=S)NCCO,-26.5%
14,C[n+]1c(/C=C/C=C/c2ccccc2)oc2ccccc21,-2.25%
15,C/C(=C\Cc1cc(O)c(C)cc1O)CC/C=C(\C)Cc1cc(C)co1,-19.7%
16,CCC(=O)Oc1ccc([N+](=O)[O-])cc1[N+](=O)[O-],30.6%
17,O=[N+]([O-])c1ccc(N/N=C2\C=C(c3ccccc3)C(c3ccccc3)C2)c([N+](=O)[O-])c1 (stereo not given),8.95%
18,CC1=C(C(=O)CC(=O)C(=O)Nc2ccc(C)cc2C)Sc2ccccc2N1,-20.9%
19,CCCCCCCCCCCCCCCC(=O)O,-34.1%
20,CCC1(N=[N+]=[N-])C(=O)c2ccccc2N(c2ccccc2)C1=O (stereo not given),-13%

row,Structure (SMILES),growth inhibition
1,Cc1[nH]c(=O)nc(CC(O)(c2ccccc2)c2ccccc2)c1-c1ccccc1,-38.1%
2,Cc1ccc(-n2c(C)n[nH]c2=O)cc1,-18%
3,O=C1/C(=C/c2ccc(O)cc2)CCC1CNc1ccc(Cl)cc1 (stereo not given),12.6%
4,CCOC(=O)C1=C(Nc2ccc(Cl)cc2Cl)OC/C1=N\NS(=O)(=O)c1ccc(C)cc1,9.25%
5,CCCc1cc(C)cc(N=Cc2ccccc2)c1O,97.6% (active)
6,CCCCCCCCCCS(=O)(=O)CC(=O)O,-2.35%
7,c1ccc2c(c1)ncc1cccn12,-10.9%
8,CN1CC(O)CN(C)C1=S,-8.2%
9,COc1ccc(NC(=O)CC(=O)N2N=C(N(CCC#N)c3ccc(Cl)cc3)CC2c2ccccc2)cc1 (stereo not given),-17%
10,O=c1[nH]c2nc3ccccc3c(=O)n2/c1=C/c1ccco1,16.8%
11,CCN1CCCC1CO (stereo not given),-25.1%
12,NCCN1C(=O)c2ccccc2C1(O)c1ccc(Cl)cc1 (stereo not given),-35.4%
13,CC(=O)Nc1nc(C)c(CCCOc2ccc([N+](=O)[O-])cc2)c(Cl)n1,11.4%
14,O=c1[nH]c2cc([N+](=O)[O-])ccc2c2ccc(Cl)cc12,0%
15,CSc1nc(N)c(NS(=O)(=O)c2ccc([N+](=O)[O-])cc2)c(=O)[nH]1,-8.05%
16,COc1cc2c3c(c1OC)-c1cc4c(cc1CC3(C#N)N(C(=O)c1ccccc1)CC2)OCO4 (stereo not given),8.05%
17,CN1CCN(C(=O)NC(C)(C)C)CC1,-6.6%
18,COC(=O)C1(Cc2ccc3c(c2)CCC3)Cc2cc3c(cc2C1)CCC3,15.7%
19,CCOC(=O)/C=C(/C)c1ccccc1,18.2%
20,CNc1ncn(-c2c(C)cccc2C)c(=O)n1,-3.6%
